Calls of active or inactive are those of the source.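 The calls were made as follows: active = GFP response below 50% of the DMSO control; inconclusive = fewer than 70 events counted for a yeast strain; inactive = the rest.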
assay: RPL19A-GFP modulators, yeast TOR pathway, confirmation, cell-based, S. cerevisiae, flow cytometry, cherry picks, mother/daughter gates (AID 2270); conditions: S. cerevisiae RPL19A-GFP strain, 3 h, at 10 µM, stronger effect = lower value, 100 = same GFP as DMSO wells

| SMILES | GFP response vs DMSO |
| --- | --- |
| O=C(/C=C/c1ccc(F)cc1)NC(=S)NNC(=O)c1cnccn1 | 108% (inactive) |
| Cc1ccc(/C=C/C(=O)c2ccc(C)cc2)cc1 | 97.2% (inactive) |
| Cc1nn(Cc2ccc([N+](=O)[O-])cc2)c(=O)n1-c1cccc(Cl)c1 | 96% (inactive) |
| Cn1c(=O)[nH]c(=O)c2c1nc(N1CCCCC1)n2CCOc1ccccc1 | 99% (inactive) |
| COC(=O)NC1CCC(CC2CCC(NC(=O)OC)CC2)CC1 (stereo not given) | 99% (inactive) |
| COCCNC(=O)c1ccc(Cl)c(Cl)c1 | 97.2% (inactive) |
| COc1cc(-c2nc3ccccn3c2NCC2CCCO2)ccc1O (stereo not given) | 102% (inactive) |
| CC(=O)Nc1ccc(NC(=O)c2nc(S(=O)(=O)Cc3cccc(C)c3)ncc2Cl)cc1 | 102% (inactive) |
| O=C(COc1ccccc1[N+](=O)[O-])Nc1ccc(NC(=O)c2cc3ccccc3o2)cc1 | 100% (inactive) |
| CCOC(=O)/C(=N\NC(=O)c1ccccc1)c1ccccc1 | 97.2% (inactive) |
| COC(=O)c1ccc(N2C(=O)CC(Sc3n[nH]c(C)n3)C2=O)cc1 (stereo not given) | 101% (inactive) |
| CC(C)C(=O)NC(c1cccs1)c1cc([N+](=O)[O-])c2cccnc2c1O (stereo not given) | 95.8% (inactive) |
| Cc1ccc(/C=N/Nc2ncc(Cl)cc2Cl)s1 | 86.7% (inactive) |
| CCOC(=O)Cc1csc(NC(=O)c2sc3nc4c(C)cc(C)cc4cc3c2N)n1 | 104% (inactive) |
| Cn1cc([N+](=O)[O-])c(C(=O)Nc2nc(-c3ccc(Cl)cc3)cs2)n1 | 97.8% (inactive) |
| CCCCOC(=O)C1CCC[C@@H](C)N1 (stereo not given in full) | 101% (inactive) |
| CCN=C(NCC)SC1CC(=O)N(c2cccc(OCC)c2)C1=O (stereo not given) | 99.2% (inactive) |
| COc1ccc(NC2=C(Cl)C(=O)N(CCc3ccccc3)C2=O)c(OC)c1 | 98% (inactive) |
| COc1ccccc1-c1noc(CCC(=O)Nc2cccc(C(F)(F)F)c2)n1 | 98.2% (inactive) |
| COc1ccc(-c2csc(N(CC(C)C)C(=O)c3ccco3)n2)cc1 | 98.2% (inactive) |

| SMILES | GFP response vs DMSO |
| --- | --- |
| CC(=O)Nc1ccc(-c2csc(NC(=O)c3ccc(C)o3)n2)cc1 | 98.4% (inactive) |
| CNc1cc(CSC)nc(SCc2ccc(Cl)cc2Cl)n1 | 93.5% (inactive) |
| O=C1C(CSCc2ccccc2)NC(=S)N1c1ccccc1 (stereo not given) | 102% (inactive) |
| COCCn1c(=N)c(C(=O)NCc2ccco2)cc2c(=O)n3ccccc3nc21 | 100% (inactive) |
| Cc1ccc(-c2csc(NC(=O)c3ccno3)n2)cc1 | 99% (inactive) |
| Cc1cccc(CN2CCSc3sccc3C2=O)c1 | 96.8% (inactive) |
| COC(=O)c1ccc(/C=C/C(=O)c2ccc(OC)cc2)cc1 | 99.9% (inactive) |
| CCOC(=O)CCS(=O)(=O)c1nc(-c2ccccc2)cc(C(F)(F)F)n1 | 98.8% (inactive) |
| CCCN(Cc1nnc(-c2ccccc2Cl)o1)C(=O)c1cc([N+](=O)[O-])cc([N+](=O)[O-])c1 | 97.3% (inactive) |
| COc1ccc(-c2[nH]ncc2N=Nc2ccccc2)cc1 | 96.2% (inactive) |
| Cc1cccc(Cn2cc(/C=C/[N+](=O)[O-])c3ccccc32)c1 | 106% (inactive) |
| OC1(c2ccc(F)cc2)CSC(=Nc2cccnc2)N1Cc1ccco1 (stereo not given) | 98% (inactive) |
| COc1cc(/C=C2\N=C(C)OC2=O)cc(Cl)c1OC(C)=O | 107% (inactive) |
| O=c1c2c(-c3ccc(Cl)cc3)csc2ncn1/N=C/c1cccc([N+](=O)[O-])c1O | 99.3% (inactive) |
| O=[N+]([O-])c1cc(O)c2ncccc2c1 | 99.1% (inactive) |
| CCc1nnc(NC(=O)c2ccc(S(=O)(=O)N(CC(C)C)CC(C)C)cc2)o1 | 101% (inactive) |
| CCn1c(=O)c(C(=O)NCc2ccc(OC)cc2)c(O)c2ccccc21 | 98.5% (inactive) |
| CS(=O)(=O)N1N=C(c2ccco2)CC1c1ccc(Cl)cc1 (stereo not given) | 101% (inactive) |
| CC1(C)CCN2CCC(C)(C)c3c(O)ccc1c32 | 105% (inactive) |
| O/C=c1\ccc2cccc3nc(C(F)(F)F)nc1c23 | 111% (inactive) |

same assay, conditions: S. cerevisiae RPL19A-GFP strain, 3 h, measured here: daughter cell gate, at 10 µM, stronger effect = lower value, 100 = same GFP as DMSO wells

| SMILES | GFP response vs DMSO |
| --- | --- |
| O=C(/C=C/c1ccc(F)cc1)NC(=S)NNC(=O)c1cnccn1 | 89.8% |
| Cc1ccc(/C=C/C(=O)c2ccc(C)cc2)cc1 | 96.2% |
| Cc1nn(Cc2ccc([N+](=O)[O-])cc2)c(=O)n1-c1cccc(Cl)c1 | 96.6% |
| Cn1c(=O)[nH]c(=O)c2c1nc(N1CCCCC1)n2CCOc1ccccc1 | 99.5% |
| COC(=O)NC1CCC(CC2CCC(NC(=O)OC)CC2)CC1 (stereo not given) | 98.9% |
| COCCNC(=O)c1ccc(Cl)c(Cl)c1 | 95.6% |
| COc1cc(-c2nc3ccccn3c2NCC2CCCO2)ccc1O (stereo not given) | 106% |
| CC(=O)Nc1ccc(NC(=O)c2nc(S(=O)(=O)Cc3cccc(C)c3)ncc2Cl)cc1 | 99.5% |
| O=C(COc1ccccc1[N+](=O)[O-])Nc1ccc(NC(=O)c2cc3ccccc3o2)cc1 | 98.9% |
| CCOC(=O)/C(=N\NC(=O)c1ccccc1)c1ccccc1 | 95.7% |
| COC(=O)c1ccc(N2C(=O)CC(Sc3n[nH]c(C)n3)C2=O)cc1 (stereo not given) | 103% |
| CC(C)C(=O)NC(c1cccs1)c1cc([N+](=O)[O-])c2cccnc2c1O (stereo not given) | 95.2% |
| Cc1ccc(/C=N/Nc2ncc(Cl)cc2Cl)s1 | 62.7% |
| CCOC(=O)Cc1csc(NC(=O)c2sc3nc4c(C)cc(C)cc4cc3c2N)n1 | 96.7% |
| Cn1cc([N+](=O)[O-])c(C(=O)Nc2nc(-c3ccc(Cl)cc3)cs2)n1 | 97% |
| CCCCOC(=O)C1CCC[C@@H](C)N1 (stereo not given in full) | 102% |
| CCN=C(NCC)SC1CC(=O)N(c2cccc(OCC)c2)C1=O (stereo not given) | 97.1% |
| COc1ccc(NC2=C(Cl)C(=O)N(CCc3ccccc3)C2=O)c(OC)c1 | 96.6% |
| COc1ccccc1-c1noc(CCC(=O)Nc2cccc(C(F)(F)F)c2)n1 | 97.9% |
| COc1ccc(-c2csc(N(CC(C)C)C(=O)c3ccco3)n2)cc1 | 100% |

| SMILES | GFP response vs DMSO |
| --- | --- |
| CC(=O)Nc1ccc(-c2csc(NC(=O)c3ccc(C)o3)n2)cc1 | 98.1% |
| CNc1cc(CSC)nc(SCc2ccc(Cl)cc2Cl)n1 | 88.6% |
| O=C1C(CSCc2ccccc2)NC(=S)N1c1ccccc1 (stereo not given) | 102% |
| COCCn1c(=N)c(C(=O)NCc2ccco2)cc2c(=O)n3ccccc3nc21 | 95.3% |
| Cc1ccc(-c2csc(NC(=O)c3ccno3)n2)cc1 | 98.4% |
| Cc1cccc(CN2CCSc3sccc3C2=O)c1 | 95.7% |
| COC(=O)c1ccc(/C=C/C(=O)c2ccc(OC)cc2)cc1 | 97.8% |
| CCOC(=O)CCS(=O)(=O)c1nc(-c2ccccc2)cc(C(F)(F)F)n1 | 102% |
| CCCN(Cc1nnc(-c2ccccc2Cl)o1)C(=O)c1cc([N+](=O)[O-])cc([N+](=O)[O-])c1 | 98.4% |
| COc1ccc(-c2[nH]ncc2N=Nc2ccccc2)cc1 | 94.3% |
| Cc1cccc(Cn2cc(/C=C/[N+](=O)[O-])c3ccccc32)c1 | 103% |
| OC1(c2ccc(F)cc2)CSC(=Nc2cccnc2)N1Cc1ccco1 (stereo not given) | 99.6% |
| COc1cc(/C=C2\N=C(C)OC2=O)cc(Cl)c1OC(C)=O | 109% |
| O=c1c2c(-c3ccc(Cl)cc3)csc2ncn1/N=C/c1cccc([N+](=O)[O-])c1O | 99.3% |
| O=[N+]([O-])c1cc(O)c2ncccc2c1 | 94.2% |
| CCc1nnc(NC(=O)c2ccc(S(=O)(=O)N(CC(C)C)CC(C)C)cc2)o1 | 97.6% |
| CCn1c(=O)c(C(=O)NCc2ccc(OC)cc2)c(O)c2ccccc21 | 99.5% |
| CS(=O)(=O)N1N=C(c2ccco2)CC1c1ccc(Cl)cc1 (stereo not given) | 102% |
| CC1(C)CCN2CCC(C)(C)c3c(O)ccc1c32 | 105% |
| O/C=c1\ccc2cccc3nc(C(F)(F)F)nc1c23 | 111% |

Source: PubChem BioAssay
